From PubChem BioAssay (NCATS) come the findings set out here.

Structures are written as SMILES. Results filed as inconclusive are left out. A number with no mark means an inactive call. Active and inactive are the calls of the source. Calls come from the whole dose curve; as a rule, active = well fitted curve in the direction sought with a large enough effect; inconclusive = small, poorly fitted or top-dose-only effect, or another doubt; inactive = no such curve, though single readings can be large; an effect the other way counts as inactive or inconclusive.

One test in a line: Identifying Small Molecule Inhibitors of Pancreatic Cancer Stem Cells (A2780, Spheroid) (AID 1259357).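 For viability (percent of control): 100% = DMSO treated cells and 0% = wells without cells.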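 Note: compound exposure lasted 48 h before the ATP luminescence read.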 Note: potency is the fitted concentration of half-maximal effect. Particulars: Potency: A2780 spheroid viability; series mostly up to 46.1 µM; viability (percent of control): at the top concentration. Summed up:
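Viability is scored by CellTiter-Glo luminescence 48 h after dosing, expressed as percent activity against vehicle and no-cell references. Spheroid formats rely on cells cultured 14 days in stem cell media beforehand.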
For `O=C1C(Cl)=C(NCCN2CCOCC2)C(=O)c2ncccc21`, the Potency is 9.35 µM (active).

`CC(C)(C)COc1ccc(-n2cc(C(=O)O)cn2)cc1C#N`: the “viability (percent of control)” value was 83.5%.

As to `CC(=O)N(C)C1(c2ccccc2)CCN(CCC[C@]2(c3ccc(Cl)c(Cl)c3)CCCN(C(=O)c3ccccc3)C2)CC1`, the Potency was 18.7 µM (active).

Another test is described as follows: Identifying Small Molecule Inhibitors of Pancreatic Cancer Stem Cells (SN12C, Adherent) (AID 1259358).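 Note: cell survival measured after 48 h of compound exposure.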 Note: potency is the fitted concentration of half-maximal effect. The conditions noted are these: viability/growth inhibition; series mostly up to 46.1 µM; viability (percent of control): at the top concentration. Summed up: (§1)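 Cytotoxicity read by CellTiter-Glo luminescence after 48 h compound exposure at 37C; percent activity scaled between DMSO-treated cells and cell-free wells. Spheroid formats used cells pre-formed 14 days in stem cell media on hydrogel.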
Regarding `O=C1C(Cl)=C(NCCN2CCOCC2)C(=O)c2ncccc21`, the Potency was 6.62 µM (active).

For the compound `CC(C)(C)COc1ccc(-n2cc(C(=O)O)cn2)cc1C#N`, the “viability (percent of control)” value was 96.4%.

Regarding `CC(=O)N(C)C1(c2ccccc2)CCN(CCC[C@]2(c3ccc(Cl)c(Cl)c3)CCCN(C(=O)c3ccccc3)C2)CC1`, the Potency was 20.9 µM (active).

With `CO[C@H]1C=CC=C(C)C(=O)NC2=CC(=O)C(NCCN(C)C)=C(C[C@@H](C)C[C@H](OC)[C@@H](O)[C@@H](C)C=C(C)[C@@H]1OC(N)=O)C2=O`, the Potency was 0.0935 µM (active).

The nature of the next test: Identifying Small Molecule Inhibitors of Pancreatic Cancer Stem Cells (A278, Adherent) (AID 1259361).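 For viability (% of control): 100% = DMSO-treated cells and 0% = cell-free media-only wells.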 Note: nearly all actives have a fitted effect of over 35% in size. The conditions noted are these: series mostly up to 46.1 µM; viability (% of control): at the top concentration. Summed up:
as §1
On to `O=C1C(Cl)=C(NCCN2CCOCC2)C(=O)c2ncccc21`, for which the IC50 (viability decrease) is 3.32 µM (active).

Consider `CC(C)(C)COc1ccc(-n2cc(C(=O)O)cn2)cc1C#N`, for which the “viability (% of control)” value is 107.

For the compound `Cc1nc(N)sc1-c1ccnc(Nc2ccc(N3CCOCC3)cc2)n1`, the IC50 (viability decrease) is 5.9 µM (active).

For `CC(=O)N(C)C1(c2ccccc2)CCN(CCC[C@]2(c3ccc(Cl)c(Cl)c3)CCCN(C(=O)c3ccccc3)C2)CC1`, the IC50 (viability decrease) is 9.35 µM (active).

Consider `CO[C@H]1C=CC=C(C)C(=O)NC2=CC(=O)C(NCCN(C)C)=C(C[C@@H](C)C[C@H](OC)[C@@H](O)[C@@H](C)C=C(C)[C@@H]1OC(N)=O)C2=O`, for which the IC50 (viability decrease) is 0.0059 µM (active).
